In PubChem BioAssay AID1259343 (VanderVen Lab, College of Veterinary Medicine, Cornell …, 2017):
The campaign covered roughly 6,200 compounds. About 2,900 (47%) were called active. Cut-off read from the data, not from the text of the source: active = inhibition above about 50%; inactive = the rest. The set was probably picked from earlier hits. The list shows a part of the results.

Assay: Mycobacterium tuberculosis growth inhibition, primary screen (AID 1259343)
Details: inhibition: at 10 µM, active compounds read high; outcome: 10 uM

| Compound | inhibition |
| --- | --- |
| CC(=O)c1ccc(C(=O)N2CCC(C(=O)Nc3cccc(-c4ccco4)c3)CC2)s1 | 92.1% (active) |
| O=C(Nc1ncnc2c1CCC2)c1nc2ccccc2s1 | 93.3% (active) |
| Cc1ccccc1-c1cnnc(NCCCn2ccc3ccccc32)n1 | 32.6% (inactive) |
| CCOc1ccc(C(=O)Nc2cc(-c3cccs3)nn2-c2nc(C)cc(=O)[nH]2)cc1 | 93.9% (active) |
| Cc1noc(CNC(C)(C)Cc2ccc(Br)cc2)n1 | -9.14% (inactive) |
| Cc1ccc(CN(C)CC(=O)Nc2cc(Cl)ccc2C#N)cc1 | -19.5% (inactive) |
| O=C(Nc1ccc2c(c1)Cc1ccccc1-2)C1CCCO1 (stereo not given) | 81.9% (active) |
| CCCc1cc(=O)[nH]c(-n2nc(C)cc2NC(=O)C(CC)c2ccccc2)n1 (stereo not given) | 102% (active) |
| CN(Cc1ccc2cccc(O)c2n1)Cc1noc(C2CCC2)n1 | 98.5% (active) |
| CN(Cc1cccc(Cn2cccn2)c1)Cc1cc(-c2ccccc2)no1 | 61.2% (active) |
| CCOc1cccc(OCCCOc2ccccc2C(C)=O)c1 | 92.5% (active) |
| CC(C)Oc1ccc(NC(=O)Cc2cccs2)cc1Cl | 38% (inactive) |
| O=C1CCC(C(=O)Nc2ccc(F)c(-n3cccc3)c2)CN1 (stereo not given) | 68.1% (active) |
| CN(N=Cc1ccc([N+](=O)[O-])o1)c1ccccc1 | -45.3% (inactive) |
| Cc1c(CCCl)c(Cl)n2c(nc3ccccc32)c1C#N | 56.3% (active) |
| NC(=O)c1ccn(-c2cccc(Br)c2)n1 | 10.3% (inactive) |
| Fc1cc(NCc2ccccc2)nc(NCc2ccccc2)n1 | 13.7% (inactive) |
| COc1ccc(NC(=O)CSCc2ccccn2)cc1OC(F)F | 17.9% (inactive) |
| COc1ccc(-c2csc(NCc3ccco3)n2)cc1 | 70.6% (active) |
| Cc1ccc(CSc2nc(CC(=O)NCc3cccs3)cs2)cc1 | 60.2% (active) |
| Cc1ccc(C2=CC(c3ccc(Cl)cc3)n3nnnc3N2)cc1 (stereo not given) | 102% (active) |
| CC(=O)Nc1cc(C)nn1-c1nc(C)c(C)c(=O)[nH]1 | 101% (active) |
| Cn1c(Cc2ccccc2)nn(CN2CCC3(CC2)OCCO3)c1=S | 8.21% (inactive) |
| CCOc1ccc(N2C(=O)C3N=NN(Cc4cc(C)ccc4C)C3C2=O)cc1 (stereo not given) | 61.5% (active) |
| O=c1[nH]c(=S)[nH]c(O)c1N=Nc1ccc2c(c1)OCCO2 | 38.2% (inactive) |
| NS(=O)(=O)c1ccc(N2CCN(c3cccc(Cl)c3)CC2)nc1 | 52.9% (active) |
| c1ccc(N=c2scc(-c3ccccc3)n2CC2CCCO2)cc1 (stereo not given) | 20.4% (inactive) |

| Compound | inhibition |
| --- | --- |
| N#Cc1cccc(NC(=O)NCc2cc(F)cc(F)c2)c1 | -9.78% (inactive) |
| CC(C)c1cccc(OCCOc2cccc3cccnc23)c1 | 58.4% (active) |
| CC(C)Oc1ncccc1CNC(=O)N1CCc2ccccc21 | 28.7% (inactive) |
| O=c1nc(SCc2ccc(C(F)(F)F)cc2)nc2ccccn12 | -29.6% (inactive) |
| CCOC(=O)Cn1c(=NC(=O)c2ccccc2[N+](=O)[O-])sc2cc(C(C)C)ccc21 | 3.22% (inactive) |
| CCOC(=O)N1CCC(NS(=O)(=O)CCCOc2ccc(F)cc2)CC1 | 45% (inactive) |
| CC(C)CCNc1nc(C(=O)OC(C)C(N)=O)cs1 (stereo not given) | 20.4% (inactive) |
| O=c1oc2c(-c3ccc(Br)cc3)cc(O)cc2s1 | 48.6% (inactive) |
| Cc1cc(NC(=O)c2cccn(Cc3ccc(Cl)cc3)c2=O)c2ccccc2n1 | 20.7% (inactive) |
| COc1ccc(C(C)NCC(O)COc2ccc(Cl)cc2Cl)cc1F (stereo not given) | 41.6% (inactive) |
| CCOC(=O)C(C)Sc1ncnc2c1nnn2-c1ccc(F)cc1 (stereo not given) | 60% (active) |
| COc1ccc(F)cc1Oc1ccc2c(C3CC3)noc2n1 | 30% (inactive) |
| Cc1cc(C(=O)O)n2nc(-c3ccc(Cl)cc3)cc2n1 | 76.7% (active) |
| O=S(=O)(Nc1ccc(SC(F)F)cc1)c1ccc(F)c(F)c1 | 96.8% (active) |
| CCc1c(C)nc(-n2nc(C)cc2NC(=O)c2ccccc2)[nH]c1=O | -16.5% (inactive) |
| CCN(CC)c1ccc2cc(-c3csc(N/N=C\c4ccc(OC)cc4)n3)c(=O)oc2c1 | 25.9% (inactive) |
| O=C(Cc1csc(NC(=O)NC2CCCCC2)n1)Nc1ccccc1Oc1ccccc1 | -3.55% (inactive) |
| CC(=NNc1ncnc2sc3c(c12)CCC3)c1cc2ccccc2o1 | 24.7% (inactive) |
| OCC#CCSc1ncnn1-c1ccccc1 | -60.2% (inactive) |
| Cc1cn2nc(NC3CCCCCCC3)sc2n1 | -9.07% (inactive) |
| O=C(NN=Cc1ccc(O)cc1)c1cc(C23CC4CC(CC(C4)C2)C3)[nH]n1 | 16.7% (inactive) |
| COc1ccc(Cc2n[nH]c(=S)o2)cc1 | 101% (active) |
| c1ccc2c(c1)[I+]c1ccccc1-2 | 101% (active) |
| CC(O)c1ccc(Oc2ccc(Br)cc2)cc1 (stereo not given) | 72.8% (active) |
| NC(=O)c1cccc(COc2cc(Cl)cc(Cl)c2)c1 | 49.7% (inactive) |
| Cc1ccc(Cc2nc(N3CCNCC3)c3c(C)nn(-c4ccccc4)c3n2)cc1 | 92.7% (active) |
| COc1ccc(NCc2ccc(OC)c(Br)c2)cn1 | -17.8% (inactive) |

| Compound | inhibition |
| --- | --- |
| O=C(CC(Nc1ccc2ccccc2c1)c1ccncc1)c1ccccc1 (stereo not given) | 88.8% (active) |
| Cc1ccc(-c2csc3nc(C4CC4)[nH]c(=O)c23)c(C)c1 | 6.81% (inactive) |
| CCc1ccc(/C=C/c2nc3ccccc3[nH]c2=O)cc1 | 26.4% (inactive) |
| CC(C)c1ccc(Nc2nnc(SCCO)s2)cc1 | 25.5% (inactive) |
| CN(Cc1ccc(F)cc1)c1ccc(-c2nc(C3CC3)no2)cn1 | 27.2% (inactive) |
| COC(=O)Cc1ccc(C(=O)CCl)s1 | 92.5% (active) |
| COc1cccc(-c2cnnc(N3CCC(OCc4ccccc4)CC3)n2)c1 | 30.1% (inactive) |
| Cc1cc2ncn(Cc3ccc(C(C)C)cc3)c2cc1C | -9.75% (inactive) |
| CC1CN(C(=O)c2ccc(NC(=O)C3CC3)cc2)c2ccccc2O1 (stereo not given) | 87.7% (active) |
| CC(NC(=O)c1ccc(Br)o1)c1ccc(Cl)s1 (stereo not given) | -46.6% (inactive) |
| O=C(N1CCC(Cc2ccc(-c3ccccc3)cc2)CC1)C(F)(F)C(F)F | 39.3% (inactive) |
| CC(=O)NCCC(=O)Nc1ccc(Oc2ccc(C#N)cc2)c(Cl)c1 | -2.79% (inactive) |
| Cc1ccc(NC2OC(CO)C(O)C(O)C2O)cc1Br (stereo not given) | 84.8% (active) |
| COc1cccc(OCc2n[nH]c(=S)o2)c1 | 79.7% (active) |
| CCCc1cnc(-c2cnc3ccccc3c2)nc1 | 15.5% (inactive) |
| COc1ccccc1CN(C(=O)Nc1ccccc1Cl)C1CC1 | 78.5% (active) |
| O=C(COc1ccc2oc3c(c2c1)CCCC3)NCc1cccnc1 | -6.78% (inactive) |
| O=C(NCC1CCCc2ccccc21)c1ccccn1 (stereo not given) | 3.26% (inactive) |
| Cc1ccc(-n2ncc3c(C4CC4)nn(C)c(=O)c32)cc1C | 47.4% (inactive) |
| FC(F)(F)CN1CCC(NCc2ccc(-c3ccccc3Cl)s2)C1 (stereo not given) | 26.6% (inactive) |
| Clc1ccccc1-c1nnc(SCc2ccccc2)o1 | 74.3% (active) |
| Cc1cc(C)nc(Nc2cccc(OCc3nc(-c4cccs4)no3)c2)n1 | 29.2% (inactive) |
| CCOP(=O)(Oc1ccccc1)c1c([N+](=O)[O-])cc(C(F)(F)F)cc1[N+](=O)[O-] (stereo not given) | 94.9% (active) |
| CC(C)C(=O)Nc1sc2c(c1-c1nc3ccccc3s1)CCN(C)C2 | 85.9% (active) |
| O=C(/C=C/c1cc(C(F)(F)F)ccc1Cl)NCc1ccon1 | -0.62% (inactive) |
| CN(CCO)CC(O)Cn1c2ccc(Br)cc2c2cc(Br)ccc21 (stereo not given) | 69.2% (active) |
| CCCC1CCCC(=C\c2ccc(OC)cc2)/C1=N\OC(=O)NCC (stereo not given) | 57% (active) |

| Compound | inhibition |
| --- | --- |
| Fc1ccc(SCCc2ccncc2)cc1 | 57.7% (active) |
| FC(F)(F)c1ccc(Nc2cnn(Cc3ccccc3)c2)nc1 | 58.1% (active) |
| Fc1ccccc1CC1CCN(Cc2nc(-c3cccs3)no2)CC1 | 83.9% (active) |
| Cc1ccc(CN2CCN(N=CC(Br)=Cc3ccccc3)CC2)c(C)c1 | 98.3% (active) |
| CCOC(=O)c1cc(-c2ccccc2)sc1NC(=O)CC(=O)OC | 81% (active) |
| c1ccc(COC2CCN(CCOc3ccccc3)CC2)cc1 | 50.1% (active) |
| COc1ccc(Nc2cccc3nonc23)cc1 | 60.3% (active) |
| Nc1cc(F)c(N2CC3CCC2C3)cc1C(=O)O (stereo not given) | 36.3% (inactive) |
| O=C(CC1CCCC1)N1CC=C(c2ccc(O)cc2)CC1 | 41% (inactive) |
| O=C(NCCc1cccc(Cl)c1)N1CCc2ccccc2C1 | 83.4% (active) |
| OCc1sc(N2CCOCC2)nc1-c1ccccc1 | 89.7% (active) |
| Cc1cc(C(=O)N2CCC(N3CCCC(C(=O)N4CCOCC4)C3)CC2)no1 (stereo not given) | -0.96% (inactive) |
| Cc1ccc(C(C)NC(=O)CN(C(=O)Cn2cnc(C)c2C)C(C)c2ccc(C)c(C)c2)cc1C (stereo not given) | 37.8% (inactive) |
| Cc1nc2ccc(I)cn2c1C=NNc1ccc(Cl)cc1 | 17.7% (inactive) |
| CCC(C)c1ccc(Nc2nc(C)c(C)s2)cc1 (stereo not given) | 41.7% (inactive) |
| CC(C)c1ccc(Nc2cc3c(cn2)cc(-c2cccnc2)n3C)cc1 | 47.9% (inactive) |
| O[N+]1=CC=CCC1=S.On1ccccc1=S.[Zn] | 102% (active) |
| CC1(C)C2CCC1(C)C(NS(=O)(=O)Cc1ccccc1)C2 (stereo not given) | 7.59% (inactive) |
| CC(C)c1noc(-c2ccc(NC(=O)N3CCCC3)cc2)n1 | 73.4% (active) |
| CCCCCCCSc1nnc2[nH]c(=O)cc(N)n12 | inactive |
| COc1ccc(OCC(=O)Nc2cc(C3CC3)nn2-c2nc(C)cc(=O)[nH]2)cc1 | -5.9% (inactive) |
| Fc1ccc(CN2CCN(c3cc(Oc4ccc(F)cc4Cl)ncn3)CC2)cc1 | 39.7% (inactive) |
| Cc1cc(=O)[nH]c(-n2nc(-c3cccs3)cc2NC(=O)c2c(F)cccc2Cl)n1 | 99.6% (active) |
| c1cnc2c(c1)ccc1cccnc12 | 95.2% (active) |
